TGFb SMAD3 inh: inhibitors of TGF-b signaling. HepG2 CAGA-GFP TGF-b/SMAD3 reporter, GFP fluorescence, 18 h; TGF-beta stimulated, 500 pg/mL final. Potency, µM (titrated, usually from 46.1 µM), for inactives: at the top dose activity, negative = inhibition, usual class: inhibitors. 410,000 compounds, 1.2% hits; also: % is scaled to controls: 0 for no effect and ±100 for the full control effect; nearly all actives have a fitted effect of over 65% in size
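HEPG2 CAGA-GFP reporter cells (1000/well, DMEM with 1% FBS) received compounds, then recombinant TGF-beta at 500 pg/mL final for 18 hours at 37 degrees C. Per-cell GFP summed per well was normalised to unstimulated and stimulated DMSO controls before curve fitting.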
HepG2 tox: HepG2 cytotoxicity, counter-screen for TGF-b inhibitors | HepG2 CAGA-GFP viability, ATP luminescence, 18 h | AID 588856 | Potency, µM (series often up to 46.1 µM), for inactives: at the top dose activity change, negative = cytotoxicity, hits mostly cytotoxic | 410,000 compounds, 0.76% hits
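HepG2 CAGA-GFP cells (1000/well, DMEM with 1% FBS) received compound, then TGF-beta at 500 pg/mL final, and were incubated 18 hours at 37 degrees C. Viability was read by CellTiter-Glo luminescence. Media-only wells were set as complete cell-killing and DMSO as no toxicity.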
TDP1 cell noCPT: qHTS for Inhibitors of human tyrosyl-DNA phosphodiesterase 1 (TDP1): qHTS in cells in absence of CPT | 420,000 compounds, 15% hits | Potency, µM (series often up to 46.2 µM), for the others: at the highest dose activity change, negative = growth inhibition, most hits filed as inhibitors | DT40 Tdp1-/- hTDP1 cells, no CPT, ATP luminescence, 48 h; also: % is scaled to controls: 0 for no effect and ±100 for the full control effect; nearly all actives have a fitted effect of over 55% in size
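Stably hTDP1-transfected Tdp1-null chicken DT40 cells were treated with library compounds minus camptothecin and grown for at least 48 hr at 37 °C, after which cellular ATP was quantified by luminescence.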
DT40 TDP1 CPT: growth inhibition of DT40 Tdp1-/-;hTDP1 cells with camptothecin (screen for TDP1 inhibitors). chicken DT40 Tdp1-/-;hTDP1 cells + 20 nM CPT, ATP luminescence, 48 h. Potency, µM (series often up to 46.2 µM), for the others: top-dose activity change, negative = growth inhibition, most hits filed as inhibitors. 420,000 compounds, 12% hits; also: % is scaled to controls: 0 for no effect and ±100 for the full control effect; nearly all actives have a fitted effect of over 55% in size
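Cell growth measured by CellTiter-Glo luminescence after a minimum 48 h, 37 C compound exposure with 20 nM CPT in Tdp1-knockout DT40 cells stably expressing hTDP1, seeded 400/well; qHTS titration format.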
HT1080NT lethal: kills 2HG-producing HT-1080-NT fibrosarcoma cells. HT-1080-NT fibrosarcoma viability, CellTiter-Glo ATP luminescence, 48 h. Potency, µM (series often up to 46.1 µM), without a hit: at the top dose activity, negative = less viability, usual class: cytotoxic. 360,000 compounds, 1.6% hits. AID 686970;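 also: NT is the 2HG producing partner of a matched IDH1 knockdown line; 0% = DMSO-treated cells and -100% = media-only wells without cells; nearly all actives have a fitted effect of over 55% in size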
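Compounds were tested in concentration-response format on HT-1080-NT cells for 48 hours at 37 degrees C. Cell viability came from CellTiter-Glo luminescence; curves were classified by r2, response magnitude and activity.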
HT1080 IDH1KD tx: kills HT-1080 cells with IDH1 knockdown; 360,000 compounds, 2% hits; HT-1080 IDH1 knockdown viability, ATP luminescence, 48 h; Potency, µM (titrated, usually from 46.1 µM), inactives show at the highest dose activity, negative = toxicity, hits mostly cytotoxic;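 also: 0% = DMSO wells and -100% = cell-free medium wells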
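CellTiter-Glo luminescence after 48 h compound exposure at 37 degrees C of IDH1-knockdown HT-1080 cells in 5% FBS RPMI. %Activity scaled between DMSO wells and cell-free media wells, with curves fitted and assigned curve classes.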
An asterisk follows results filed as active; ? = inconclusive; / = no result shown; ! = not confirmed by another sample; [ ] = another dose, or the depositor's remark. Shown are actives, neighbours in structure and some others; about 17% of the full set was active somewhere. Calls follow the shape of the dose curve; as a rule, active = well fitted curve in the direction sought with a large enough effect; inconclusive = small, poorly fitted or top-dose-only effect, or another doubt; inactive = no such curve, though single readings can be large; an effect the other way counts as inactive or inconclusive. Potency is read from the fitted curve at half-maximal effect.

SMILES | TGFb SMAD3 inh | HepG2 tox | TDP1 cell noCPT | DT40 TDP1 CPT | HT1080NT lethal | HT1080 IDH1KD tx
CC1CCC2C(=O)N(c3ccc(C(=O)Oc4cccc5cccnc45)cc3)C(=O)C2C1 (stereo unspecified) | 0% | -40% | 0.65µM* | 0.73µM* | ? | ?
Cc1cc(/C=C2\Cc3ccccc3C2=O)c(C)n1-c1ccccc1 | -24% | -15% | 13µM* | ? | -3% | 0%
Cc1ccc(/C([O-])=C(/C(=S)NCc2ccccc2)[n+]2cccc(CO)c2)cc1[N+](=O)[O-] | 0% | -5% | -7% | -2% | 0% | 1%
C=CCNC(=S)NNC(=O)c1ccc([N+](=O)[O-])cc1 | -25% | -26% | -14% | -16% | 11% | 0%
COc1ccc(-c2nc3ccccc3o2)cc1NC(=O)COc1c(C)cc(Cl)cc1Cl | 28% | 13% | 5.2µM* | 2.9µM* | / | /
CCN(CC)C(=O)c1ccc2c3c(cccc13)C(=O)N(CCc1ccc(OC)c(OC)c1)C2=O | 5% | -4% | 8.2µM* | 8.2µM* | 0% | 11%
O=C(Cn1ncc2c([nH]c3ccccc32)c1=O)NCc1cccc(Cl)c1 | -1% | -16% | -13% | -4% | / | /
CCOC(=O)/C=C/C(=O)Nc1nccs1 | 0% | -23% | 3.7µM* | 7.3µM* | -17% | -7%
COc1ccc(C2=NN(C(=O)CSc3nc4ccccc4s3)C(c3ccc(OC)cc3)C2)cc1 (stereo unspecified) | -2% | 1% | 12µM* | 13µM* | 4% | 3%
COc1ccccc1CC(=O)Nc1ncc(C)s1 | -3% | -2% | 16µM* | ? | 0% | -2%
CCOC(=O)C1=C(C)NC(C)=C(C(=O)OC)C1c1cccc([N+](=O)[O-])c1 (stereo unspecified) | -15% | -11% | 15µM*! | 12µM*! | -20% | -20%
O=C1c2ccccc2NC(c2ccc(-c3ccc(Br)cc3)o2)N1O (stereo unspecified) | ? | -29% | ? | ? | 7.9µM* | 11µM*
Cn1nc([N+](=O)[O-])nc1Oc1ccc(C(C)(C)C)cc1 | 9% | 5% | ? | ? | 5% | 18%
CCCN1Cc2cccc(C(=O)Nc3ccccc3C(=O)OC)c2C1=O | -25% | -18% | 16µM* | 23µM* | / | /
CCOC(=O)CCc1c(C)nc2cc(-c3ccc(Cl)cc3)[nH]n2c1=O | 5% | 6% | -14% | -29% | 11% | 8%
COc1ccc(-n2nnnc2C2CCN(S(=O)(=O)c3ccc(C(C)(C)C)cc3)CC2)cc1 | ? | -5% | -25% | -6% | / | /
COc1ccc(S(=O)(=O)c2c(Nc3c(C)cccc3C)sc(C(=O)c3ccc4c(c3)OCO4)c2N)cc1 | -21% | 4% | 2.9µM* | 5.2µM* | / | /
CN(Cc1ccccc1)C(=O)[C@@H]1CCCN1C(=O)OC(C)(C)C | / | / | -13% | -4% | 10% | 6%
CC(C)CN(C[C@@H](O)[C@H](Cc1ccccc1)NC(=O)O[C@H]1CO[C@H]2OCC[C@H]21)S(=O)(=O)c1ccc(N)cc1 | / | / | ? | -6% | / | /
COc1ccc(-n2nnnc2C2CCN(S(=O)(=O)c3ccc(C)cc3)CC2)cc1 | -13% | -5% | -76% | 13µM* | / | /
CC(C)c1ccc(NC(=O)CSC2=Nc3ccccc3C3=NC(CCC(=O)NC4CCCCC4)C(=O)N23)cc1 (stereo unspecified) | -2% | 3% | 23µM* | 23µM* | / | /
Cc1cc(C)c(NC(=O)CSc2ccnc(=O)[nH]2)c(C)c1 | -3% | 0% | -28% | ? | / | /
Cc1ccc(C)c(N2CCN(C(=O)c3ccc(Nc4nc5ccccc5n5nnnc45)cc3)CC2)c1 | 23% | 6% | -11% | 2% | / | /
CCOC(=O)/C=c1\s/c(=C\c2ccc(C(F)(F)F)cc2)c(=O)n1CC(=O)NCc1ccco1 | -20% | 5% | ? | ? | 2% | ?
CCC(CO)Nc1ncnc2c1cnn2-c1ccc(C)cc1 (stereo unspecified) | 14% | -18% | -28% | -6% | / | /
SMILES | TGFb SMAD3 inh | HepG2 tox | TDP1 cell noCPT | DT40 TDP1 CPT | HT1080NT lethal | HT1080 IDH1KD tx
COc1ccc(NC(=O)c2cccc(NC(=O)c3ccccc3)c2)cc1 | -11% | -24% | ? | -35% | -5% | -20%
CS(=O)(=O)c1ccc(-c2nnc(NC(=O)c3ccc(S(=O)(=O)N4CCCC4)cc3)o2)cc1 | ? | -13% | 6% | 0% | -12% | -16%
Cc1ccccc1C(=O)Nc1cccc(NC(=O)c2ccc(-c3ccc(Br)cc3)o2)c1 | -6% | -63% | 8.2µM* | 23µM* | -19% | -15%
COCCn1c(=O)c(C)nc2cncnc21 | / | / | 20% | 9% | / | /
COc1cccc(Cn2c(=O)c(-c3cn(C)c4ccccc34)nc3cnc(N4CCOCC4)nc32)c1 | / | / | -8% | -13% | / | /
O=C(Nn1c(-c2ccc(Br)cc2)nc2ccccc2c1=O)c1ccncc1 | -5% | -1% | -9% | 8% | 16% | 14%
O=C(Nc1ccccn1)c1cc(-c2cccnc2)nc2ccc(Br)cc12 | 0% | -18% | ? | ? | ? | ?
COc1ccc(Cc2c(-c3ccc(F)cc3)nc3cc(C)c(Br)c(C)n23)c(C)c1 | / | / | 18µM* | ? | -26% | -19%
CCC(C)(NC(=O)c1ccc2c(c1)OCO2)C(=O)NC1CCCCC1 (stereo unspecified) | 1% | -1% | -1% | 3% | 4% | 18%
Cc1c(Cl)cccc1NC(=O)Cn1nnc(C(=O)NCc2cccs2)c1N | 1% | -4% | 1.6µM* | 5.2µM* | ? | -15%
O=C(N/N=C/c1ccc(O)cc1)Nc1cccc2nsnc12 | 0% | -18% | 21µM* | -12% | ? | ?
CSc1nc2sc3c(c2c(=O)[nH]1)CC(C)(C)OC3 | 11% | -4% | -14% | ? | 0% | -2%
O=C(CSc1nnc(CNC(=O)C23CC4CC(CC(C4)C2)C3)n1-c1ccc(F)cc1)Nc1ccc(F)cc1 | ? | -15% | ? | ? | -16% | -24%

Compound activity from PubChem BioAssay.
